Assay results as given in the supplement of paper PMC6555819.

Legend:
Assay in all cases: PBM binding z-score (relative to random genomic background probes); higher = stronger binding; sequences stand for … in GC…GCGATTGACAGCGTAGAATGAAGG
[1] = system: PPARg:RXRa IVT, anti-PPARg (NR concentration 270 nM, RXRa partner concentration 90 nM)
Summary of the method: (§1)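 Probes were double-stranded and carried 34-nt variable regions with direct-repeat seeds, single-nucleotide variants, half-site ablations and random human genomic background sequences, printed on custom Agilent 4×180K protein-binding microarrays. Arrays were incubated 1 h with ligand-free nuclear receptor dimers in PBS pH 7.4, 2% milk, 0.02% Triton X-100, 1 mM DTT, 0.2 mg/mL BSA and 0.4 mg/ml salmon testes DNA. Antibodies against each partner (one per run) detected binding, and scanned fluorescence was regression-normalized. Binding z-scores use the random background probes as reference.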

[2] = system: PPARg DBDmut:RXRa IVT, anti-PPARg (DBD mutation: PPARg1 K132A/R137A, NR concentration 270 nM, RXRa partner concentration 90 nM)
Summary of the method: as §1

[3] = system: PPARg DBDmut IVT, anti-PPARg (DBD mutation: PPARg1 K132A/R137A, NR concentration 270 nM)
Summary of the method: as §1

[4] = system: PPARg homodimer (NR concentration 180 nM)
Summary of the method: as §1

[5] = system: PXR:RXRa (NR concentration 270 nM, RXRa partner concentration 90 nM)
Summary of the method: as §1

[6] = system: PXR homodimer (NR concentration 270 nM)
Summary of the method: as §1

[7] = system: RARa:RXR (NR concentration 270 nM, RXRa partner concentration 90 nM)
Summary of the method: as §1

[8] = system: RARa homodimer (NR concentration 270 nM)
Summary of the method: as §1

[9] = system: RARb:RXRa (NR concentration 270 nM, RXRa partner concentration 90 nM)
Summary of the method: as §1

[10] = system: RARb homodimer (NR concentration 270 nM)
Summary of the method: as §1

Row | Sequence | PBM binding z-score [1] | PBM binding z-score [2] | PBM binding z-score [3] | PBM binding z-score [4] | PBM binding z-score [5] | PBM binding z-score [6] | PBM binding z-score [7] | PBM binding z-score [8] | PBM binding z-score [9] | PBM binding z-score [10]
1 | ATATGTAGGTTACCTGGGGTCATTCAGACTAGGC | 7.26 | 2.71 | 1.81 | 2.87 | 6.79 | 4.76 | 5.89 | 0.968 | 3.18 | 4.13
2 | TCTCGGAGGACACTAAAGGTCAGAGCTCGACATC | 1.59 | -0.114 | -0.191 | 2.43 | 3.8 | 0.66 | 4.14 | 0.456 | 3.84 | 4.7
3 | ACTAGTTGGTCAGCTGAGGTCACACCCAATTCGG | 2.55 | 1.1 | 0.595 | 2.35 | 5.14 | 1.25 | 4.27 | 0.354 | 3.57 | 4.33
4 | TCTGCTAGGTCATCGATGGTCAGCTAATCTGCTA | 4.24 | 0.105 | -0.541 | 0.22 | 1.81 | -0.703 | 2.07 | -1.04 | 4.02 | 3.19
5 | TGTATGAGGTTAAAGATCAGGGAACGTGGCGTCG | 1.99 | 0.959 | 0.628 | 1.78 | 2.38 | 0.249 | 3.55 | 1.35 | 2.49 | 1.35
6 | TAGCCGAGGTCATTCAGGGGCCAGTATAGAAAGC | 3.9 | 1.06 | 1.57 | 4.27 | 5.92 | 2.27 | 6.51 | 0.64 | 5.27 | 4.49
7 | ATCGAAAGGTCGAAGGTGCGTATACCCACCCGAA | 1.39 | 0.552 | 0.658 | 0.794 | 2.17 | -0.19 | 3.01 | 0.303 | 3.68 | 2.42
8 | ATCGAAAGGTCCAAGGTGAGTATACCCACCCGAA | 0.666 | 0.0343 | 0.185 | 0.369 | 0.0935 | -0.107 | 0.511 | 0.706 | 1.49 | 0.938
9 | AATACAGGGTCATCGTACGCCAGAGTACGCACAG | 4.44 | 3.9 | 1.45 | 3.42 | 4.53 | 0.995 | 5.47 | 1.81 | 4.45 | 3.46
10 | AGTCAAAGGTCATCTAGGTAACGTAAGATATGCT | 6.77 | 2.25 | 1.94 | 3.75 | 5.44 | 1.34 | 6.03 | 2.2 |  | 5.29
11 | TAGCCTAAGTCATGCGGGCCAGTATAGTGTCGGC | -0.138 | -0.862 | -1.37 | -0.139 | -0.538 | -0.831 | -0.11 | -1.14 | -0.165 | -0.506
12 | CGTCCAAGGTCAGCGGGTCAGTGAAAGCGACGTG | 3.48 | -0.302 | -0.244 | 3.27 | 3.9 | 1.09 | 5.13 | 1.34 | 5.2 | 4.69
